10 compounds from ChEMBL document CHEMBL3988442, “University of Dundee, Small-Polar-MMV Screening Library” (2021) can be followed below.

What all share (design): scale not given: direction of the effect not stated beside the values
Test [1] concerns the target Protein translocase subunit SecA (Escherichia coli (strain K12)) (UniProt P10408). The experiment in a line: Assay to Identify E. coli SecA ATPase Inhibitors. It counts as functional. The note with it: 30 µM.
The target in test [2] is T1, Ubiquitin-activating enzyme e1, putative (Leishmania donovani (strain BPK282A1)) (UniProt E9BSI1).
T1 sequence (whole entry): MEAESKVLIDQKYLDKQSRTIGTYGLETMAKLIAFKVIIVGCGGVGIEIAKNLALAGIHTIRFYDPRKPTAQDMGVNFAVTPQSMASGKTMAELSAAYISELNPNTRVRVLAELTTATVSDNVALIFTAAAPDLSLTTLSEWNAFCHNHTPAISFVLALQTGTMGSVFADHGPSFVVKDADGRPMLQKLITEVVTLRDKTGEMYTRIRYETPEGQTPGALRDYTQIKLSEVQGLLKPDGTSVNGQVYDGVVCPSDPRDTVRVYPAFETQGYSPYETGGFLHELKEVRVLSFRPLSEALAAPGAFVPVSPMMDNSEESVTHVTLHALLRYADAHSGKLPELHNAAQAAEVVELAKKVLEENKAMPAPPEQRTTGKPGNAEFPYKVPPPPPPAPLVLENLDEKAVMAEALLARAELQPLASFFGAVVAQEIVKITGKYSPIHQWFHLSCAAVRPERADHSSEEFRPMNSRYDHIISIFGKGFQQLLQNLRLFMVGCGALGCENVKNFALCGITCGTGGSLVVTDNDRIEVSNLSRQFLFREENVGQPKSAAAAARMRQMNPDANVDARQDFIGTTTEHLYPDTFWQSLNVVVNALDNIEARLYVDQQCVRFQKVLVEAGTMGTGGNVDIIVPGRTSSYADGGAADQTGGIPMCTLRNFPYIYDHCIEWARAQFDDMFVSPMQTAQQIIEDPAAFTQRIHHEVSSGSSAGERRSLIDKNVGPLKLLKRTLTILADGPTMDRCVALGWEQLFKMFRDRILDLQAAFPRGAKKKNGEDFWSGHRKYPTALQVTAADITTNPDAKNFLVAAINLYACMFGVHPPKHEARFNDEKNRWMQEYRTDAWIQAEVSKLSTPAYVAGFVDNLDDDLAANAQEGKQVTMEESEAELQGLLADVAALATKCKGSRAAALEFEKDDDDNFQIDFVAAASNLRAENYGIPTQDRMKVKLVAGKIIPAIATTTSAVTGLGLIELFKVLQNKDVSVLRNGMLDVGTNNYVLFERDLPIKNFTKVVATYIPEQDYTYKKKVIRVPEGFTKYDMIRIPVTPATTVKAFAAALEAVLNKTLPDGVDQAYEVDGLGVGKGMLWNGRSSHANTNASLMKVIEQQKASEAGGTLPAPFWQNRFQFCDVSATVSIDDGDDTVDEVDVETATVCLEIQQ
Put plainly: Leishmania donovani Ubiquitin Activating Enzyme (LdE1). It counts as functional. The following applies: 30 µM.

The target in test [3] is AMP-activated protein kinase, AMPK (Homo sapiens) (UniProt P54646+O43741+P54619+Q9UGJ0+Q9Y478+Q13131+Q9UGI9). The experiment in a line: AMP-dependent Kinase enzyme assay. An in vitro enzyme assay that detects ADP turnover that is directly proportional to AMPK activity. This uses naive AMPK that is activated during the assay with MK-8722. It counts as functional. The note with it: 30 µM.

Test [4] concerns the target Sialic acid-binding Ig-like lectin 9 (Homo sapiens) (UniProt Q9Y336). Put plainly: Hs-Siglec9 ALPHAscreen SOP 20170721. The note with it: 10 µM. Background: Alpha assays give light when donor and acceptor beads are brought close together.
The next test has as its system Trypanosoma cruzi. The experiment in a line: Trypanosoma cruzi phosphomannomutase and mannose-1-phosphate guanylyltransferase assay. Type of test: functional. The following applies: 10 µM.
In test [5] the target is T2, Arginase-2, mitochondrial (Homo sapiens) (UniProt P78540).
T2 sequence (whole entry): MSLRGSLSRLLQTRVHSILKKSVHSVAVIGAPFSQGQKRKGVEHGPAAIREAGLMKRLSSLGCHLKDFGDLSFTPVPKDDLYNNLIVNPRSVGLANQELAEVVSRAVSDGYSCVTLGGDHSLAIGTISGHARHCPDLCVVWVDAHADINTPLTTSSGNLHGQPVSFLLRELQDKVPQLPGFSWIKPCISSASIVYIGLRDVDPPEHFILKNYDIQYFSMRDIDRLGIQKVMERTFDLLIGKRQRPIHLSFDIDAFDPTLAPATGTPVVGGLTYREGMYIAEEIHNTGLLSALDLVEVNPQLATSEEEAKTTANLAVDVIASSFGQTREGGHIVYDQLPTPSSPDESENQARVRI
Put plainly: in vitro enzyme assay to detect the production of urea directly proportional to the activity of Arginase II. Further: in the data most compounds retested in dose-response had high values. It counts as functional. The note with it: 33.3 µM.

In test [6] the target is T3, Proteasome subunit beta (Trypanosoma cruzi) (UniProt O96673).
T3 sequence (whole entry): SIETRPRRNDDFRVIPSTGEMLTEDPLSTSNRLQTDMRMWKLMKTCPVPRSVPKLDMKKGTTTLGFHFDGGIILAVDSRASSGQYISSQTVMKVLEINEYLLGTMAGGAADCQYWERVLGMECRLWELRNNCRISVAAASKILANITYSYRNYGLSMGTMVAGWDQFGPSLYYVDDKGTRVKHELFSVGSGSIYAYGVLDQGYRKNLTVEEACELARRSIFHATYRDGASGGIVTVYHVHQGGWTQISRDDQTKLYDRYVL
Put plainly: Trypanosoma cruzi proteasome chymotrypsin-like activity (TcProtChymo) assay. Further: in the data most compounds retested in dose-response had high values. Type of test: functional. The note with it: 9.37 µM.

The species named for another test is Homo sapiens. The experiment in a line: To identify inhibition of the IFN signalling (Jak-Stat) pathway via expression of an eGFP reporter gene under the control of an IFN-stimulated response element (ISRE) containing MxA promoter. Type of test: functional. The following applies: 30 µM.
Test [7] deals with T4, Tyrosyl-tRNA synthetase, putative (Trypanosoma cruzi (strain CL Brener)) (UniProt Q4DSP6).
T4 sequence (whole entry): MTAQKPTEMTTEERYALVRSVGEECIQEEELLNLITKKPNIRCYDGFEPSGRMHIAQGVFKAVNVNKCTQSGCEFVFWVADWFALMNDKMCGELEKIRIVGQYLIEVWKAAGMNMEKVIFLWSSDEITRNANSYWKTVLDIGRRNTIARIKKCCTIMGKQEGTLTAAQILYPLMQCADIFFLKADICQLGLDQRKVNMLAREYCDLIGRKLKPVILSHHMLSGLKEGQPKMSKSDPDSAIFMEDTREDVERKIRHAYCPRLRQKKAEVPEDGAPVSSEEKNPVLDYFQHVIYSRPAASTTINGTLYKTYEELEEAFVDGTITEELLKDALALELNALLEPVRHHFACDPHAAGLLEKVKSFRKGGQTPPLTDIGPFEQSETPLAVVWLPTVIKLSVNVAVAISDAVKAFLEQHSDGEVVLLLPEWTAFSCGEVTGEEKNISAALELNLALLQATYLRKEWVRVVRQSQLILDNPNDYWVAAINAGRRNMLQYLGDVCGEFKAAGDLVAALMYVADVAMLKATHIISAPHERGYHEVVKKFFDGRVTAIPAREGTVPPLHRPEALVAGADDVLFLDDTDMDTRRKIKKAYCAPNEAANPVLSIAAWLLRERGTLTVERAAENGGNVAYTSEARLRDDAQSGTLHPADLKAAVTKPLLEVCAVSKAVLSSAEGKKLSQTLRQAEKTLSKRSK
Put plainly: Trypanosoma cruzi tyrosyl tRNA synthetase (TcYRS) _High Tyrosine SOP. Further: in the data most compounds retested in dose-response had high values. The note with it: 30 µM. It counts as functional.

Test [8] has as its target T4, Tyrosyl-tRNA synthetase, putative (Trypanosoma cruzi (strain CL Brener)). The experiment in a line: Trypanosoma cruzi tyrosyl tRNA synthetase (TcYRS) SOP. Type of test: functional. The note with it: 30 µM.
Test [9] deals with Chromo domain-containing protein 1 (Saccharomyces cerevisiae (strain ATCC 204508 / S288c) (Baker's yeast)) (UniProt P32657). Put plainly: ScCHD-1 Enzyme Inhibition Assay. Further: in the data most compounds retested in dose-response had high values. Type of test: functional. The note with it: 30 µM.
Chain of Chromo domain-containing protein 1 (Saccharomyces cerevisiae (strain ATCC 204508 / S288c) (Baker's yeast)) (P32657 whole entry, the tested form may be a part): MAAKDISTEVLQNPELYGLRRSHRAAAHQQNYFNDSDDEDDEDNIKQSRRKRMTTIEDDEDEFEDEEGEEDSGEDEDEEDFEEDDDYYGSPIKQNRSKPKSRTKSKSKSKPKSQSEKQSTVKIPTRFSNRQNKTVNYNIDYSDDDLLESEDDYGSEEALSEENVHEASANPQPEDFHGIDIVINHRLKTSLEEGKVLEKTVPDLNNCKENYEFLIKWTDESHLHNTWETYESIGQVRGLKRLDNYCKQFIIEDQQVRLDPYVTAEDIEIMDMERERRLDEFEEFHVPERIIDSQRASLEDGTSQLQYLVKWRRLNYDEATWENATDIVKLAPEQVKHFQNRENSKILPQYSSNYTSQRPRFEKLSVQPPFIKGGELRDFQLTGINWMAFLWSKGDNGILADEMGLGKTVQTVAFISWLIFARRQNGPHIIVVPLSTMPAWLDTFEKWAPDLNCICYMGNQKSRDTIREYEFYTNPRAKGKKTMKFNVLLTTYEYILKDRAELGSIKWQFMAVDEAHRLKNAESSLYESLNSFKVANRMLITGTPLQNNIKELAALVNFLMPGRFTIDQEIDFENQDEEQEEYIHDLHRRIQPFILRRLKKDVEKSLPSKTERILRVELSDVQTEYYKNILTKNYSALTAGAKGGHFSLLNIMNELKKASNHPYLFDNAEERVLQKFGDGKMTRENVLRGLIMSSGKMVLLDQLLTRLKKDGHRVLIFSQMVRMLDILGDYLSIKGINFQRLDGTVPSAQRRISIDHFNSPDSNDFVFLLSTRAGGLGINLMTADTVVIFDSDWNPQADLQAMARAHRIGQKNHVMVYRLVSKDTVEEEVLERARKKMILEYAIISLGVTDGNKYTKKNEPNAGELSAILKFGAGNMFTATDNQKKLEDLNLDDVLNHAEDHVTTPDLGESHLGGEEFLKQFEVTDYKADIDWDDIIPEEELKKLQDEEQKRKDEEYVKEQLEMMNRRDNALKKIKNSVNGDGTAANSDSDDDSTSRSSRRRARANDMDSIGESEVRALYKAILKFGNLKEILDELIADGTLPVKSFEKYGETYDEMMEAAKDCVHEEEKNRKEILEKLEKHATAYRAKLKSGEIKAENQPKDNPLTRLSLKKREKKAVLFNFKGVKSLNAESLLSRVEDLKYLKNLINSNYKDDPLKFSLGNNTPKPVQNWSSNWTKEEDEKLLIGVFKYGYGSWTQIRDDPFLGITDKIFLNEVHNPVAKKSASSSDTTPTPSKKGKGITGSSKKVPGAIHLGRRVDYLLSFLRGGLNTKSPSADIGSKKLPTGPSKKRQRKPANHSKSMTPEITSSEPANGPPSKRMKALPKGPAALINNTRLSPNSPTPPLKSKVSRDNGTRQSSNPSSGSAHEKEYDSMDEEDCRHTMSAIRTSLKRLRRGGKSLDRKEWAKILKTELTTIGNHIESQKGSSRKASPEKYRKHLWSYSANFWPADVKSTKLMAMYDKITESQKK

For some assays here: Potency and affinity values are given separately.

Chain of Protein translocase subunit SecA (Escherichia coli (strain K12)) (P10408 whole entry): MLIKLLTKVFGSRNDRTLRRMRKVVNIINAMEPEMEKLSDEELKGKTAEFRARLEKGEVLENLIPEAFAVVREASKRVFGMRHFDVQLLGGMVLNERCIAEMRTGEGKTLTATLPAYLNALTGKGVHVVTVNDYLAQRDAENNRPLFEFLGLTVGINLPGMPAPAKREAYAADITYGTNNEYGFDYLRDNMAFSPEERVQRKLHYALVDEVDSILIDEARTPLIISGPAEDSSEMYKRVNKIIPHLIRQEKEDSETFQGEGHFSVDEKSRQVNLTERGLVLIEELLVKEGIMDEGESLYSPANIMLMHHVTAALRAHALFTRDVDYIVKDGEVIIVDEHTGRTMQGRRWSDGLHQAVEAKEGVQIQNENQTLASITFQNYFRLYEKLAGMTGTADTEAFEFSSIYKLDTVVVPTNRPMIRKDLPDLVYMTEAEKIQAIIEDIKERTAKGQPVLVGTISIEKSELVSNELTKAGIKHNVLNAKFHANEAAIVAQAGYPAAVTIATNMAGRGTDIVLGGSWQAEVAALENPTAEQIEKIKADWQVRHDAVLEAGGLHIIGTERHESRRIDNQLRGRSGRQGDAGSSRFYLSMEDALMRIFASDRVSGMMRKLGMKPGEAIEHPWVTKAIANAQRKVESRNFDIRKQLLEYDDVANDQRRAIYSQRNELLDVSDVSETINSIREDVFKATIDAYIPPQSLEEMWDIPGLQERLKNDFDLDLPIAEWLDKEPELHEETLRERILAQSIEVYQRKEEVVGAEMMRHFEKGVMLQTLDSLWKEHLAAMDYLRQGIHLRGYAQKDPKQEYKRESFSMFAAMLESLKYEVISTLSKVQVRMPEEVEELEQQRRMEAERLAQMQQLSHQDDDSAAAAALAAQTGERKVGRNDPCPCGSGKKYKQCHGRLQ
Chain of Sialic acid-binding Ig-like lectin 9 (Homo sapiens) (Q9Y336 whole entry): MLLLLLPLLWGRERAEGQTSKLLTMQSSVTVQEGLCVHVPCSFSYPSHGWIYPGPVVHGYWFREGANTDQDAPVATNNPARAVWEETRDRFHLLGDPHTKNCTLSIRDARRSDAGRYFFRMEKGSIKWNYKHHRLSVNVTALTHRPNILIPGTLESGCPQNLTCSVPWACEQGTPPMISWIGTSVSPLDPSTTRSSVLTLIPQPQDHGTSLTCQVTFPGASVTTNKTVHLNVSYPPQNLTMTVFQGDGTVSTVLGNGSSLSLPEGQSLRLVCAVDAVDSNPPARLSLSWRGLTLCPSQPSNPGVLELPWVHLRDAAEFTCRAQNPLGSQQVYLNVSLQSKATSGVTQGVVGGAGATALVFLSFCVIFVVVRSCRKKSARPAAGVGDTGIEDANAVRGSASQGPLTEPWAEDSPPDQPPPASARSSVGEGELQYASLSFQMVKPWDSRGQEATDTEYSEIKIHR

In the case of `Cc1cnn(CC2CCCN2C(=O)Cc2n[nH]c3ccccc23)c1` (stereo not given), the Percent Effect is -5.48% in test [1]; 10.1% in test [2]; 14% in test [3]; 7.2% in test [4]; 2.17% in the test on Trypanosoma cruzi; 7.61% in [5]. Besides, the Percent Effect was -0.0819% in test [6]; 10.1% in the test filed under Homo sapiens; 8.37% in [7]; 11.4% in test [8]; -3.88% in [9].

Regarding `CC(=O)N1CCN(C(=O)CN2CCc3c(ncn3C3CC3)C2)CC1`, the Percent Effect in test [1] was -0.513%; in [2], 19%; in test [3], -1.56%; in test [4] it was -4.08%; in the test with Trypanosoma cruzi, 1.33%; in [5], 5.38%. In addition, the Percent Effect in test [6] was 17.5%; in the test listed under Homo sapiens, 11.7%; in test [7], 1.04%; in test [8], 5.06%; in test [9], -19.7%.

Regarding `COc1ccccc1OCC(=O)Nc1ncccc1Cl`, the Percent Effect is -3.19% in test [1]; 15.3% in test [2]; -6.62% in [3]; 22.9% in test [4]; 2.62% with Trypanosoma cruzi; -2.65% in [5]. In addition, the Percent Effect in test [6] is 4.39%; in the test listed under Homo sapiens, -9.45%; in test [7], 3.16%; in test [8], 10.3%; in [9], -3.43%.

As to `Cc1ccc(-c2cn[nH]c2C2CCCN(c3nccc(N)n3)C2)cc1` (stereo not given), the Percent Effect in test [1] is -2.69%; in test [2] it was 20.8%; in [3], 46.7%; in test [4], 15.4%; in the test on Trypanosoma cruzi it was 5.15%; in test [5], -1.77%. Besides, the Percent Effect in test [6] is 25.6%; in the test filed under Homo sapiens, 37.1%; in test [7] it was 7.37%; in test [8], 20.5%; in test [9], 3.03%.

In the case of `CC(C)(C)OC(=O)CNC(=O)CCc1nnc(-c2ccsc2)o1`, the Percent Effect was -5.71% in test [1]; 5.2% in test [2]; 2.21% in test [3]; 5.6% in test [4]; -0.688% with Trypanosoma cruzi; 24.8% in [5]. Also, the Percent Effect is 16.1% in [6]; 6.67% in the test filed under Homo sapiens; 3.23% in [7]; 3.7% in test [8]; -0.78% in [9].

Turning to `Cc1cc(CN(C)C(=O)C2CCCN(C(=O)c3cccs3)C2)no1` (stereo not given), the Percent Effect in test [1] is -3.6%; in [2], 10.4%; in test [3] it was 1.53%; in [4] it was 10.4%; in the test on Trypanosoma cruzi, 3.64%; in [5], -9.65%. Also, the Percent Effect in test [6] was 15.5%; in the test listed under Homo sapiens it was -5.21%; in [7], 5.38%; in test [8] it was 16.1%; in [9], -2.24%.

In the case of `O=C(NC1CC1)[C@H]1CC[C@@H]2[C@@H](CCN2c2ncc(F)cn2)O1`, the Percent Effect in test [1] was -3.27%; in test [2], 2.6%; in test [3], 0.23%; in test [4] it was 1.05%; with Trypanosoma cruzi it was -0.688%; in test [5] it was -2.76%. Further, the Percent Effect in test [6] was 4.16%; in the test listed under Homo sapiens, 11%; in [7], 3.23%; in [8] it was 1.24%; in test [9], 134%.

On to `CCCc1nc(C)c(C(=O)NS(=O)(=O)c2ccc(C#N)cc2)s1`, for which the Percent Effect in [1] was -4.98%; in test [2], 10.8%; in test [3] it was -2.15%; in test [4], 25.9%; in the test with Trypanosoma cruzi, 6.18%; in test [5] it was 0.476%. Moreover, the Percent Effect in test [6] was 9.14%; in the test listed under Homo sapiens it was 2.07%; in [7] it was 0.529%; in test [8] it was 9.76%; in test [9] it was -9.01%.

In the case of `CN(C)CCN1C[C@@H]2CN(C(=O)c3ccsc3)C[C@@H]2C1=O`, the Percent Effect in test [1] is -7.36%; in test [2] it was 5.2%; in [3], 0.643%; in test [4], 5.55%; with Trypanosoma cruzi, -3.25%; in test [5], 0%. Moreover, the Percent Effect in test [6] is 5.66%; in the test filed under Homo sapiens, 20.3%; in test [7] it was 0%; in test [8], 1.24%; in [9], 1.29%.

On to `CC(C)c1ncc2c(n1)CN(Cc1nc(-c3ccoc3)no1)CC2`, for which the Percent Effect in test [1] is -2.65%; in [2], 10.8%; in test [3], -16.9%; in test [4] it was 5.18%; in the test with Trypanosoma cruzi, 0.0929%; in [5], -0.185%. Moreover, the Percent Effect worked out at 6.46% in [6]; 12.5% in the test listed under Homo sapiens; 9.9% in [7]; 3.66% in test [8]; 11.7% in test [9].
